# Unmarked numbers belong to inactive results.
# System: HCC1569
# Experiment: H1.0 immunofluorescence intensity relative to DMSO (% of DMSO); higher = stronger H1.0 induction, active = 140 or more
# Conditions: concentration: 10 µM; 24 h
# In short: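 Compounds were applied at 10 µM for 24 h at 37 °C, in triplicate, to HCC1569 and TDF cells. The cells were then fixed and stained for H1.0, and nuclei were counterstained with DAPI. Nuclear H1.0 intensity or cell number is reported relative to the plate control as a percent, taking the median of replicates. Smoothing for positional effects was applied to HCC1569 values only.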
# 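Also: TDF is a line of transformed human dermal fibroblasts of mesenchymal origin.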
row,Compound,H1.0 immunofluorescence intensity
1,CCCCCN(C)CCC(O)(P(=O)([O-])O)P(=O)(O)O.[Na+],102
2,CC1(C(=O)O)C2CCC(O2)C1(C)C(=O)O (centres undefined) [Cantharidic Acid],180 (active)
3,C[N+]1(C)CCOC(O)(c2ccc(-c3ccc(C4(O)C[N+](C)(C)CCO4)cc3)cc2)C1.[Br-].[Br-] (centres undefined) [Hemicholinium-3],87.8
4,c1ccc2c(c1)[nH]c1cnccc12 [Norharmane],92
5,Nc1ncnc2c1ccn2C1OC(CO)C(O)C1O (centres undefined) [Tubericidin],70.1
6,COc1cc2c(cc1OC)C(C)NCC2 (centres undefined) [Salsolodine],86.3
7,COc1ccc(Cc2nccc3cc(OC)c(OC)cc23)cc1OC.Cl [Papaverine hydrochloride],126
8,CC(C)(C)c1o[nH]c(=O)c1CC(N)C(=O)O (centres undefined),95
9,COC1C(O)C(C)OC(OC2C(Oc3cccc4c(O)c5c(=O)oc6ccc(C)c7c(=O)oc(c34)c5c67)OC(C)C(O)C2O)C1O (centres undefined) [Chartreusin],108

# Reference: the supplement of paper PMC7156485
